These results are taken from the OligoGym collection.
Further: reference of the scale not given here.

The first test has as its target GLIS2. Briefly: pooled miR-30 sensor sort-seq; sequence = guide strand. The note with it: shRNA.
In turn, TGGATGAGCATCTTGTACCTGG registered a sensor-assay potency score (higher = more potent) of -0.352. In turn, ATAGTCATTAGCTTATCTCTTT gave a sensor-assay potency score (higher = more potent) of -0.353.

Sequence TTTTTTTAAAACTCTATGCTAA gave a sensor-assay potency score (higher = more potent) of -0.424. The same measure, in the same setting: the figure for TTTATAAACTTCCTCTCCCATG is -1.13; for ATCGTTGACATGGTCCACCAGG it is -0.948; for TTTCACAGAAGAGTTTCCGTTC it is 0.4.

For TAAAACTCTATGCTAACAGCAA, the sensor-assay potency score (higher = more potent) is -0.574. The same measure, in the same setting: to TTGGAATAGCGCTTGTTGCAGC belongs -0.438. Same read-out and setting: to TAGTCATTAGCTTATCTCTTTT belongs -1.29; to TAGAAAGGCACTTAGAACCTGT, 0.24; to TATTGTTATAGTCATTAGCTTA, -0.656. Still for that read-out and setting: to TTCTCGTTGGTGTGTGTGCGGA belongs -0.632.

For the next test, the target named is GLP1R. Described as above. Particulars: shRNA.
For TTCAGGTGGATGTAGTTCCTGG, the sensor-assay potency score (higher = more potent) is -0.141. On the same count and under the same terms, the figure for TTGCAGAACAAGTCTGTGGCAG is 0.187.

On to TAGTTCATGTTGGAGTTCCTGG, for which the sensor-assay potency score (higher = more potent) was -0.642. On the same count and under the same terms, to TTCCTTGCACATCACATGCCTC belongs -0.533; to TTGATGAAGACGGACAATGCTC, -0.64. The sequence TTGGAGTTCCTGGTCCAGCAGC yielded a sensor-assay potency score (higher = more potent) of -1.12. On the same count and under the same terms, the figure for TATCCTATTATTTTCCTTGCAC is 0.182; for ATGAGCAGAAACACCAGGCGGC it is -0.579; for TTATATCCTATTATTTTCCTTG it is -0.237. The same measure, in the same setting: the figure for TTTTGCAGCCACGAACTCCTTG is 0.187; for TTTGATGTCTGTCTTGCACATG it is -0.835. Still for that read-out and setting: to TTGATGTCTGTCTTGCACATGA belongs -0.0737.

In a further test the target is GLRA3. Described as above. Particulars: shRNA.
TAACATATAAACACATTGGCAG had a sensor-assay potency score (higher = more potent) of -0.00869. Still for that read-out and setting: the figure for TTATTCTTTCTCTTTCGTCGAA is 0.181. Same read-out and setting: the figure for TGACTTTGCATAGCTAACCAAA is -1.29. Sequence TATTCTTTCTCTTTCGTCGAAA displayed a sensor-assay potency score (higher = more potent) of -0.712. On the same count and under the same terms, the figure for TTGCTTGTAGACATGGTCCCAT is 0.533; for TAGCTTTGACATATGAAACTTT it is -0.212. Turning to TAGGCTGTGAAGCTGAATCGGC, the sensor-assay potency score (higher = more potent) was -0.0399.

TTGCATGTGACATTAACTGGAG gave a sensor-assay potency score (higher = more potent) of -0.491. Still for that read-out and setting: the figure for TTCGAGATCTTGCACTGTCTGT is -0.307; for TTCTTCTTTCAACAGAAACTGG it is -0.833; for TATACATGTTTGTACATCCATG it is -1.26. TAGCATTGAATTACAAATCAAG showed a sensor-assay potency score (higher = more potent) of -1.08.

For a further test, the target named is GNAQ. The description is as above. Particulars: shRNA.
TTGTATGGGATCTTGAGTGTGT showed a sensor-assay potency score (higher = more potent) of 0.798. TTGTGCATGAGCCTTATTGTGC had a sensor-assay potency score (higher = more potent) of -1.26. In turn, TTGATAAACGTACTCTTGCCAC displayed a sensor-assay potency score (higher = more potent) of -0.533. The same measure, in the same setting: to TTTAAGAACAGAATAACCGAGG belongs -0.0655.
